Consider 93 compounds from PubChem BioAssay AID1851 (National Center for Advancing Translational Sciences (NCATS), 2009).

Structures are written as SMILES. Out of some 16,000 compounds screened, about 5,700 (36%) were called active. Roughly 24% stayed inconclusive and do not appear here. Some of the results follow. Unmarked numbers belong to inactive results. Calls follow the shape of the dose curve; as a rule, active = well fitted curve in the direction sought with a large enough effect; inconclusive = small, poorly fitted or top-dose-only effect, or effect the other way; inactive = no such curve, though single readings can be large or run the other way.
% is scaled to controls: 0 for no effect and ±100 for the full control effect.

Sequence of Cytochrome P450 1A2 (Homo sapiens) (P05177 whole entry, looked up): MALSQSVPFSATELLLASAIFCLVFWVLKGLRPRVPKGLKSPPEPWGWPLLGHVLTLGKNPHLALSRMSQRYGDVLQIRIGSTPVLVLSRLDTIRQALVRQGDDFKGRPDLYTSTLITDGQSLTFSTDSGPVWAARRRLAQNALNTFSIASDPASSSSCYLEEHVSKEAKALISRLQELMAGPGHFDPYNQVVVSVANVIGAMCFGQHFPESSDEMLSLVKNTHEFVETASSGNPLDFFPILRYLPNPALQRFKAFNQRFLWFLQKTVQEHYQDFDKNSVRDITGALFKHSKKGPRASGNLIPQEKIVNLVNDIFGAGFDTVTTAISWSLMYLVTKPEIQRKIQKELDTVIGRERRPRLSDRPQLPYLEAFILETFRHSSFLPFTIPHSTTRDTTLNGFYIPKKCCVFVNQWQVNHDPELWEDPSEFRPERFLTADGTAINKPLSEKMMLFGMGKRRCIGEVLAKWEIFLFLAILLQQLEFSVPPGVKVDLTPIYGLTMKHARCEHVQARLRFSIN

The experiment has as its target Cytochrome P450 1A2 (Homo sapiens) (UniProt P05177). The experiment can be described thus: Cytochrome panel assay with activity outcomes. As to conditions: recombinant CYP, pro-luciferin dealkylation, luminescence, p450-cyp1a2; series mostly up to 57.1 µM; activity, negative = inhibition: at the top concentration.
As for `O=C(c1ccco1)N1CCC2(CC1)CCN(C(c1ccccc1)c1ccccc1)CC2`, the “activity, negative = inhibition” value is -6.96%.

On to `CC(=O)O[C@H]1CC[C@@]2(C)C(=CC[C@@H]3[C@@H]4CC[C@H](c5cc(C(F)(F)F)n(C(C)=O)n5)[C@]4(C)CC[C@@H]32)C1`, for which the activity, negative = inhibition was -13.7% [at 11.4 µM].

Consider `CN=C1S/C(=C\c2ccc(Sc3ccc(Cl)cc3)o2)C(=O)N1C`, for which the AC50 is 3.55 µM (active).

Consider `COc1ccc(C(=O)c2cnc3ccccc3c2-c2ccccc2)cc1`, for which the AC50 is 15.8 µM (active).

For `CC(C)=NO[C@@H](C)c1cn([C@@H]2COC[C@@H]2O)nn1`, the “activity, negative = inhibition” value was -6.31% [at 11.4 µM].

Regarding `CC[C@H](CO)NCCN[C@@H](CC)CO`, the activity, negative = inhibition was -2.46% [at 25.6 µM].

`CN1CCN(c2ncc3nc(-c4ccccc4)c(=O)n(Cc4ccc(F)cc4)c3n2)CC1`: the “activity, negative = inhibition” value is -20%.

With `CN(C(=S)Nc1ccccc1F)C1(c2ccccc2Cl)CCCCC1=O` (stereo not drawn), the “activity, negative = inhibition” value was -2.66%.

For the compound `CN1CCN(c2cc(-c3ccccc3C(F)(F)F)ncn2)CC1`, the AC50 is 12.6 µM (active).

Consider `CC(C)=CCC/C(C)=C/CO/N=C1/[C@H]2O[C@@H]2[C@@H](O)[C@H]2[C@H]1CCn1c(=O)n(Cc3cc4c(cc3Cl)OCO4)c(=O)n12`, for which the activity, negative = inhibition was -2.22% [at 11.4 µM].

Regarding `CC(C)N=C(Nc1ccc(Cl)cc1)c1cccnc1`, the “activity, negative = inhibition” value is -17.4%.

As for `C[C@H](CN(C)C)C(=O)c1ccccc1C(=O)O`, the “activity, negative = inhibition” value is -5.91% [at 11.4 µM].

On to `Cc1ccc(C(C(=O)NCc2ccco2)N(C(=O)CNC(=O)c2cccs2)c2ccc(C)cc2C)cc1` (stereo not drawn), for which the “activity, negative = inhibition” value is -8.95%.

With `COc1cc(/C=N/NC(=O)c2ccncc2)ccc1OC(=O)c1ccc([N+](=O)[O-])cc1`, the “activity, negative = inhibition” value was -4.43%.

In the case of `O=[N+]([O-])c1ccc(Cl)c(-c2ccc(/C=N/c3c(-c4ccco4)nc4ccccn34)o2)c1`, the “activity, negative = inhibition” value was -21.9%.

Consider `CC1(C)OC(=O)N(Cc2ccco2)C1(C)O` (stereo not drawn), for which the “activity, negative = inhibition” value was -11.2%.

For `O=C1C2C3C=CC(C3)C2C(=O)N1/N=C/c1cn(Cc2ccc(F)cc2)c2ccccc12` (stereo not drawn), the “activity, negative = inhibition” value was -24.6%.

On to `CCc1c2c(nc3cccc(SC)c13)COC2`, for which the AC50 was 2.51 µM (active).

Consider `Cc1c(NC(=O)Cn2ccc([N+](=O)[O-])n2)c(=O)n(-c2ccccc2)n1C`, for which the “activity, negative = inhibition” value is -9.17%.

On to `N#Cc1cccc(-c2nc3cnc(Oc4cccc(Cl)c4)nc3n(C3CC3)c2=O)c1`, for which the AC50 is 2.51 µM (active).

`COc1cccc(-c2cc(NCc3cccs3)ncn2)c1`: the AC50 is 1.26 µM (active).

Regarding `CC(C)(C)NC(=O)NC(=O)CSc1nnc2ccccn12`, the “activity, negative = inhibition” value is -9.41%.

As for `COC(=O)C/C=C\[C@@H](C)[C@@H](/C=N\OC[C@@H]1O[C@H](c2ccccc2)C=C[C@@H]1Oc1ccc(OC)cc1)NS(=O)(=O)c1ccc(C)cc1`, the activity, negative = inhibition is -1.03% [at 11.4 µM].

As to `COc1ccccc1CCn1c(=O)c(-c2ccc(F)c(F)c2)nc2cncnc21`, the AC50 was 2 µM (active).

For the compound `C[C@@](N)(Cc1c[nH]c2ccccc12)C(=O)O`, the activity, negative = inhibition is -11.5% [at 11.4 µM].

With `Cc1cc(C(F)(F)F)n2nc(-c3cnn(C)c3C(F)(F)F)cc2n1`, the AC50 was 1.12 µM (active).

In the case of `C[C@H]1[C@@H](O)[C@@H](C)\C=C/C=C\C=C/C=C\C=C/C=C\C=C/[C@@H](O[C@H]2O[C@@H](C)[C@@H](O)[C@@H](N)[C@@H]2O)C[C@@H]2O[C@](O)(C[C@@H](O)C[C@@H](O)[C@@H](O)CC[C@@H](O)C[C@@H](O)CC(=O)O[C@H]1C)C[C@@H](O)[C@H]2C(=O)O` (stereo in doubt), the activity, negative = inhibition is -0.696% [at 25.6 µM].

Take `O=[N+]([O-])c1ccc(N/N=C\c2cccn2-c2ccccc2)nc1`: the AC50 was 3.55 µM (active).

In the case of `Fc1ccc(C2CC(c3ccco3)=NN2c2ccccc2)cc1` (stereo not drawn), the AC50 is 1.12 µM (active).

`CCCCCCCCCCCCC/C=C\[C@@H](O)[C@H](CO)NC(C)=O`: the AC50 is 20 µM (active).

Turning to `Cc1cc(-c2cccs2)nc(-n2cccc2)n1`, the AC50 is 3.16 µM (active).

Regarding `O=c1c(-c2ccc(F)cc2)nc2cnc(N3CCOCC3)nc2n1C[C@H]1CCCO1`, the AC50 was 1.58 µM (active).

For the compound `COCCn1c(=O)c(-c2cccc(C#N)c2)nc2cnc(Oc3ccccc3)nc21`, the AC50 was 15.8 µM (active).

For `COc1ccccc1-c1nccc(NCc2ccccc2)n1`, the AC50 was 2.51 µM (active).

As for `CCCn1nc(Oc2nc(NCC)nc(NC(C)C)n2)ccc1=O`, the “activity, negative = inhibition” value was -6.37%.

Consider `Cc1ccc(NC(=O)c2cc(N3C(=O)C4CC=CCC4C3=O)ccc2N2CCOCC2)cc1Cl` (stereo not drawn), for which the AC50 is 6.31 µM (active).

For `O=C(O)CCC(=O)c1ccc2ccc3cccc4ccc1c2c34`, the AC50 was 1.26 µM (active).

On to `CCCNc1nc(NCC)nc(OC)n1`, for which the AC50 was 11.2 µM (active).

As to `O=C(c1cnc(-c2ccccc2)s1)c1ccc(Cl)cc1Cl`, the AC50 was 1.12 µM (active).

For `CCOC(=O)COc1c(OC)cc(Cl)cc1C1Nc2ccccc2C(=O)N1c1ccc(F)cc1` (stereo not drawn), the “activity, negative = inhibition” value was -13.9%.

On to `Cc1cc(C)c(-c2noc(C(=O)OC(C)(C)C)c2C(=O)OC(C)(C)C)c(C)c1`, for which the “activity, negative = inhibition” value was -10.5%.

For the compound `CC(=O)c1cc(CC=C(C)C)c(O)cc1O`, the half-maximal activity concentration (AC50) was 3.55 µM (active).

Take `C/C(CC(=O)NCCCN1CCOCC1)=N\NC(=O)COc1ccc(Cl)cc1`: the AC50 is 2.51 µM (active).

Take `COc1ccc2[nH]cc(CCNc3ncncc3-c3ccccc3Cl)c2c1`: the AC50 was 0.631 µM (active).

Take `Cc1ccccc1-c1nc(N2CCOCC2)c2ccccc2n1`: the AC50 was 2 µM (active).

`c1ccc(C2OCC3(CO2)COC(c2ccccc2)OC3)cc1` (stereo not drawn): the “activity, negative = inhibition” value was -11.4%.

Consider `COc1ccc(/C=N/NC(=O)CCCC(=O)NC2CCCCC2)cc1`, for which the AC50 was 11.2 µM (active).

As to `COc1ccc(CN(CCC#N)C(=S)NC(=O)c2ccccc2)cc1`, the concentration at half-maximal activity (AC50) is 5.01 µM (active).

For the compound `COc1ccc(COC(=O)N/N=C2/C[C@@H](O)[C@@H](O)[C@@H]3[C@H]4C(=O)N(c5ccc(F)cc5F)C(=O)[C@@H]4CC[C@H]23)cc1`, the activity, negative = inhibition is -6.28% [at 11.4 µM].

As to `COc1ccc(NC(=O)N2CC3(CCN(C(=O)c4csnn4)CC3)C2)cc1`, the “activity, negative = inhibition” value was 2.39%.

In the case of `N=C(N)c1ccccc1`, the “activity, negative = inhibition” value is -7.52%.

On to `Cn1c(C[C@@H](O)c2nc3ccccc3n2C)nc2ccccc21`, for which the activity, negative = inhibition was -2.56% [at 2.29 µM].

As for `CCCc1cc(C(=O)Cc2nc3ccccc3s2)c(O)cc1O`, the AC50 is 2.24 µM (active).

Regarding `COc1ccccc1CN1CC2(CCN(C(=O)c3cnccn3)CC2)C1`, the “activity, negative = inhibition” value is 13.8%.

As to `Cc1ccc(-c2nn(-c3ccccc3)cc2/C=N/NS(=O)(=O)c2ccccc2)cc1`, the AC50 is 4.47 µM (active).

For the compound `Cc1ccccc1CS(=O)(=O)CCC(=O)NCCCN1CCN(c2ccccc2F)CC1`, the “activity, negative = inhibition” value is -19.6%.

Regarding `CCn1c(=O)[nH]c2cc(Cl)c(Cl)cc21`, the AC50 was 0.251 µM (active).

Regarding `CCOCC(=O)Nc1cc(C(=O)Nc2ccccc2)ccc1Cl`, the AC50 is 2.51 µM (active).

In the case of `ON(CCc1ccncc1)Cc1ccccc1`, the AC50 is 1 µM (active).

On to `COc1ccc2[nH]cc(CCNc3ncncc3-c3ccc(N(C)C)cc3)c2c1`, for which the AC50 was 0.251 µM (active).

As to `Cc1cc(C)n2nc(SCN3C(=O)c4ccccc4C3=O)nc2n1`, the activity, negative = inhibition was 18.7% [at 11.4 µM].

With `OCCNc1nc2ccccc2[nH]1`, the “activity, negative = inhibition” value is -21.8%.

Consider `CCOC(=O)C1C(=O)C=C(/C=C/c2ccccc2)CC1c1ccc(Cl)cc1` (stereo not drawn), for which the AC50 was 5.01 µM (active).

Consider `CO[C@@H]1COC(=O)[C@@H](CCSC)NC(=O)C/C=C\[C@@H](C)COC(=O)CCC[C@H]1C`, for which the activity, negative = inhibition is 0.608% [at 11.4 µM].

In the case of `O=C(NCCCN1CCN(c2ccccc2F)CC1)C1CCC(=O)N1C1CCCCC1` (stereo not drawn), the “activity, negative = inhibition” value was 0.883%.

Take `C=C(C)COc1ccc(-c2n[nH]c(C)c2-c2ccc(OC)cc2)c(O)c1`: the AC50 is 14.1 µM (active).

As for `CCCC[C@@H]1C[C@H]1C(NC(=O)c1ccco1)c1ccc(Cl)cc1` (stereo partly drawn), the AC50 was 0.794 µM (active).

Consider `Cc1ccc(-c2nc3c(=O)n(C)c4ccccc4c3o2)cc1`, for which the AC50 was 0.398 µM (active).

With `Oc1cccc2ccc(SSc3ccc4cccc(O)c4n3)nc12`, the AC50 is 3.16 µM (active).

In the case of `OCCN(C=NC1=NN(c2cccc(C(F)(F)F)c2)CC1)CCO`, the AC50 was 2.82 µM (active).

Take `CCOC(=O)C1=C(C)Nc2ncnn2C1c1cccnc1` (stereo not drawn): the “activity, negative = inhibition” value was -18.6%.

With `COc1ccc(C(=O)N2CCC[C@@]3(CCN(C(=O)Nc4cccc(C#N)c4)C3)C2)cc1`, the “activity, negative = inhibition” value was 11.5%.

In the case of `CN(CCc1ccccn1)c1ccc2c(c1)C(=O)c1ccccc1-2`, the AC50 was 0.158 µM (active).

With `COc1ccc(C(=O)NCC(=O)OCc2cccc(Br)c2)cc1`, the AC50 was 6.31 µM (active).

With `Cc1ccc(NC(=O)CCC(=O)NNS(=O)(=O)c2ccccc2)c(C)c1`, the AC50 entry was “inactive”.

`c1c[nH]c(CN2CCN(Cc3ncc[nH]3)CC2)n1`: the activity, negative = inhibition was 0.981% [at 11.4 µM].

Regarding `COC(=O)c1ccccc1NC(=O)c1c(Br)cnn1C`, the AC50 is 0.891 µM (active).

As to `O=C(Nc1ccc2c(c1)nc1n2CCN(C2CCCCC2)C1)NC1CCCCC1`, the “activity, negative = inhibition” value is -13.4%.

As for `CC(C)(C)c1[nH]nc2c1C(c1ccc(OC(=O)c3ccco3)cc1)C(C#N)=C(N)O2` (stereo not drawn), the AC50 was 31.6 µM (active).

As for `COc1ccc(C(=O)N2CCC3(CCN(Cc4cc(C(F)(F)F)cc(C(F)(F)F)c4)CC3)CC2)cc1`, the “activity, negative = inhibition” value was -5.69%.

For `CCc1ccc(N2C(=O)c3ccc4c5c(ccc(c35)C2=O)CC4)cc1`, the AC50 was 4.47 µM (active).

Consider `Cc1cnn(-c2cc(N/N=C/c3ccccc3)ncn2)c1`, for which the AC50 (usually the concentration giving half of the maximal activity seen) was 2 µM (active).

As to `O=C(Nc1ccc(Cl)c(C(F)(F)F)c1)C1CCCN(S(=O)(=O)c2cnc[nH]2)C1` (stereo not drawn), the AC50 is 15.8 µM (active).

For the compound `COc1ccc2[nH]cc(CCNc3ncncc3-c3cccnc3)c2c1`, the AC50 was 0.316 µM (active).

`CC(C)c1ccccc1-n1c(SCC(=O)N2CCN(c3ccccc3)CC2)nnc1-c1cccnc1`: the “activity, negative = inhibition” value is -23.2%.

Regarding `O=C(C(Cc1ccccc1)N1C(=O)C2C3CCC(C3)C2C1=O)N1CCCCC1` (stereo not drawn), the “activity, negative = inhibition” value is 10.3%.

For `COc1cccc(C2=CC(c3ccccc3)n3nnnc3N2)c1` (stereo not drawn), the AC50 was 1.12 µM (active).

Regarding `O=C1C2CCC(C(O)C2)N1Cc1ccccc1` (stereo not drawn), the “activity, negative = inhibition” value is 13.7%.

Consider `O=C(CCN1C(=O)C2C3C=CC(C3)C2C1=O)Nc1c(F)cccc1F` (stereo not drawn), for which the “activity, negative = inhibition” value is 2.98%.

As to `CN(C)N1C(N)=C(C#N)C(c2cccnc2)C2=C1CC(C)(C)CC2=O` (stereo not drawn), the “activity, negative = inhibition” value was -4.23%.

`COc1cccc(Nc2ncc3nc(C)c(=O)n(-c4ccccc4)c3n2)c1`: the AC50 is 5.01 µM (active).

Consider `N#Cc1cccc(NC(=O)N2CCCC3(CCN(C(=O)c4csnn4)CC3)C2)c1`, for which the “activity, negative = inhibition” value is 10.4%.

Consider `O=C(c1ccncc1)N1CCC[C@@]2(CCN(c3ccccc3)C2)C1`, for which the “activity, negative = inhibition” value was -10.4%.
